Screening data deposited in PubChem BioAssay by NMMLSC.
Prostate diff: activators of LNCaP prostate cell differentiation, primary screen, flow cytometry side scatter; 4 d; side scatter shift, % at 10 µM; actives 0.56% (n = 24,000); AID 795, 2007;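 active = side scatter shift above 30%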;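 also: androgen-responsive LNCaP prostate cancer cells in charcoal-stripped serum medium; percent of cells past a gate set so DMSO wells show 10% shift; higher shift means more granular cells and more differentiation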
Proteasome disasm: inhibitors of ATP-driven 26S proteasome dissociation, primary screen, biochemical, bead-based flow cytometry, GFP-tagged proteasome; actives 0.2% (n = 24,000); anti-FLAG beads, GFP-proteasome disassembly; inhibition of disassembly, % (test concentration not listed);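 active = inhibition of disassembly above about 33%, limit read from the data; inconclusive = likely self-fluorescent, control bead median signal at least 40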;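 also: plate controls were ATP control with full disassembly for no effect and ATP-gamma-S intact proteasomes for full effect; higher percent means more bead fluorescence retained so stronger block of disassembly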
VLA-4 allo ag: enhancers of LDV-FITC binding to VLA-4 integrin, primary screen, Jurkat cells, flow cytometry. Integrin alpha-4 (Homo sapiens), P13612. activation, % at 10 µM (by protocol). 24,000 tested, under 10 active;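 active = fluorescent ligand binding to cells raised by more than 40% of the manganese-induced maximum; inconclusive = compound's own fluorescence above 85% of the ligand control signal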;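 also: 0% = ligand binding without compound and 100% = manganese-stimulated maximal binding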
Target sequence (P13612 whole entry, looked up): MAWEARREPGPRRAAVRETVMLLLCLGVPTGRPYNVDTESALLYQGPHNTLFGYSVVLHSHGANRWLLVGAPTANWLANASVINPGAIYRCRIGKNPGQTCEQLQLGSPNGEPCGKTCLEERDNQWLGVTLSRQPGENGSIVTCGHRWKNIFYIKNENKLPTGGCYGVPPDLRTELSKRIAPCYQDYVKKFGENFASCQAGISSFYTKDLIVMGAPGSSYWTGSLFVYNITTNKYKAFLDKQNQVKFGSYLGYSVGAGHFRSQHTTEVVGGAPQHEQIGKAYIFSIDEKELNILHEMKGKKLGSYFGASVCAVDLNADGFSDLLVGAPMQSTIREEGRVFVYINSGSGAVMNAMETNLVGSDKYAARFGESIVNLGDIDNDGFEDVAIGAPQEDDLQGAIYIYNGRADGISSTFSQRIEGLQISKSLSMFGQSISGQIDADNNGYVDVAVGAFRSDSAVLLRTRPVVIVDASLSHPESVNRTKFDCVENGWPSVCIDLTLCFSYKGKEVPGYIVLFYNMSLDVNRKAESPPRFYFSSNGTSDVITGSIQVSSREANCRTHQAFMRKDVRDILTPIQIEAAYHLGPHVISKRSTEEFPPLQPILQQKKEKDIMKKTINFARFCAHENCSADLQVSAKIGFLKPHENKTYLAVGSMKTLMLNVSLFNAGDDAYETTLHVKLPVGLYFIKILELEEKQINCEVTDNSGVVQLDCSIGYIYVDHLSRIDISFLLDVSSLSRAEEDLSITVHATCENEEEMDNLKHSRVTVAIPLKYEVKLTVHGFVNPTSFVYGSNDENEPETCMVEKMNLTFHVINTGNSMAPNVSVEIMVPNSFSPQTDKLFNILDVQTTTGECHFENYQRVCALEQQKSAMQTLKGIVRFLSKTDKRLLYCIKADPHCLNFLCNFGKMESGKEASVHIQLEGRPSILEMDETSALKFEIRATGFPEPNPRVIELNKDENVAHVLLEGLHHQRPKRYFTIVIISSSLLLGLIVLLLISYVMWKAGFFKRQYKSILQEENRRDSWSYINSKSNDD
Autofluor Jurkat: compound autofluorescence on Jurkat cells, primary screen, artefact control for VLA-4 allosteric ligand project, cell-based, flow cytometry. stronger effect = higher value; 1 = vehicle-only cell background. fluorescence ratio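 (tested at 10 µM compound in the well)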. actives 0.61% (n = 24,000);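 active = fluorescence ratio above 2.44, which is 1 plus 3 SD of all ratios; inconclusive = signal too bright to measure linearly, ratio around 10 or more; inactive = fluorescence ratio below 2.44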;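 also: green fluorescence of cells measured with 488 nm excitation and 530 nm emission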
VLA-4 antagonist: inhibitors of LDV-FITC binding to Mn2+-activated VLA-4, primary screen, Jurkat cells | Integrin alpha-4 (Homo sapiens), P13612 | LDV-FITC binding with Mn2+, flow cytometry; 100% = Mn2+-driven binding gain fully reversed | inhibition, % at 10 µM (by protocol) | actives 0.2% (n = 24,000);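 active = inhibition above 50%; inconclusive = compound itself fluorescent, judged against control cell fluorescence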;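 also: 0% = Mn2+ stimulated cells lacking compound and 100% = ligand binding without Mn2+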
* marks the source's active call; other numbers are inactive results; ? = inconclusive; . = not tested or not shown. In the library only some 1.6% were active in any assay of this set; here they are far more common.

SMILES	Prostate diff	Proteasome disasm	VLA-4 allo ag	Autofluor Jurkat	VLA-4 antagonist
COc1cccc(-n2nnc3c(=O)n(CC(=O)N4CCC(Cc5ccccc5)CC4)cnc32)c1	12	1	-5	1.1	74*
CCOC(=O)N1CCN(c2cc(NCCC(=O)O)c3c4c(onc24)-c2ccccc2C3=O)CC1	0	-3	?	4.6*	?
COc1ccc(Cl)c(NC(=O)NCCN2CCN(c3ccccc3)CC2)c1	18	-4	-3	0.94	12
Cc1cccc2sc(NC(=O)C3CCCN(S(=O)(=O)c4cccc5nonc45)C3)nc12 (stereo not given)	9	27	?	2.6*	?
CCN1CCCC1CNC(=O)Cn1cccc1C(=O)c1ccccc1 (stereo not given)	1	-2	-11	0.99	-13
O=C(CN1CCN(Cc2ccccc2)C1=O)NCc1ccc(Cl)cc1	4	0	-7	1	-11
CC(=O)c1c(C)[nH]c(C(=O)N2CCc3ccccc3C2)c1C	13	-2	1	1	60*
CN1CCN(c2ccccc2NS(=O)(=O)c2ccc3c(c2)CCN3C(=O)C2CCC2)CC1	46*	1	-5	1.1	15
O=C(O)CCCNc1cc(N2CCC3(CC2)OCCO3)c2noc3c2c1C(=O)c1ccccc1-3	5	-3	?	5.2*	?
CCOC(=O)c1c(C)oc2c1c1c(c3ccccc32)OCN(Cc2ccccn2)C1	.	.	-14	1.1	79*
COC(=O)c1c(-c2cccs2)csc1NC(=O)CN1CCOCC1	13	1	-6	1.2	6
COc1ccc(CCNC(=O)c2ccn[nH]2)cc1OC	8	-1	3	1	25
O=C(Nc1ccccc1)C1=C(O)CC(c2ccoc2)CC1=Nc1ccccc1 (stereo not given)	2	4	?	1.9	?
N#Cc1c(-c2ccco2)cc(C2CC2)nc1SCC(=O)c1ccccc1	15	1	?	2.5*	?
CCOc1ccc(NC(=O)c2oc3ccccc3c2NC(=O)CC)cc1	12	0	?	1.7	?
COc1cccc(-n2nnc3c(=O)n(CC(=O)N4CCC(C)CC4)cnc32)c1	1	0	-2	1	-2
COc1ccc(-c2noc(CCC(=O)NCCCN3CCC(Cc4ccccc4)CC3)n2)cc1	32*	65	-3	1.2	9
Cc1ccc(Cn2nnc3c(=O)n(Cc4cc(C)ccc4C)cnc32)cc1	17	0	-4	1.2	?
COc1ccccc1NC(=O)c1nc[nH]c1C(=O)Nc1ccccc1OC	35*	7	14	0.98	-7
COC(=O)c1cc(NC2c3ccccc3C(=O)N2CCN2CCOCC2)cc(C(=O)OC)c1 (stereo not given)	13	1	10	0.84	-1
CCOC(=O)c1sc(NC(=O)CSc2nc3c(cc2C#N)CCC3)c(C#N)c1C	5	1	0	1	-23
COc1ccc(CNC(=O)c2onc(C)c2Cl)cc1	4	124*	?	1.1	?
Cc1cccc(NC(=O)c2sc3nc(-c4ccc(F)cc4)cn3c2C)n1	26	75*	?	5.1*	?
CCOCC(=O)Nc1c(C(=O)OCC)oc2ccccc12	6	-1	1	1.1	7
CCN(CC)c1ccc(-c2c(C#N)c(N)nc(OC)c2C#N)cc1	11	57*	?	8.2*	?
SMILES	Prostate diff	Proteasome disasm	VLA-4 allo ag	Autofluor Jurkat	VLA-4 antagonist
CCN1CCN(CCNC(=O)C2CCN(Cc3nc(-c4ccc(Cl)cc4)oc3C)CC2)CC1	44*	0	?	0.96	?
Cc1ccc(CNC(=O)CN2C(=O)COc3ccc(C)cc32)cc1	9	-1	4	1	-11
CCOc1cc(C2C(C(=O)OC)=C(C)N=C3SCCC(=O)N32)ccc1OC(C)=O (stereo not given)	9	1	?	2.7*	?
CCOc1ccc(C2C(C(=O)OC)=C(C)N=C3SCCC(=O)N32)cc1OCC (stereo not given)	9	-2	-3	1.1	6
COc1ccc(-c2nc(CN3CCC(C(=O)NC4CCCc5ccccc54)CC3)c(C)o2)cc1OC (stereo not given)	39*	5	-10	1.1	-1
O=C(OCn1nnc2ccccc2c1=O)c1cc2ccccc2o1	12	0	0	1	-39
O=C(C1CCC1)N1CCc2cc(S(=O)(=O)NC3CCCC3)ccc21	8	1	-3	1.1	-6
CN1CCc2c(sc3c2c(=O)n(-c2cccc(Cl)c2)c2nncn32)C1	3	30	0	1.1	-10
Cc1ccc2nc(NC(=O)C3CCCN(S(=O)(=O)c4cccc5nonc45)C3)sc2c1 (stereo not given)	5	22	?	3.1*	?
Cc1cc(S(=O)(=O)N2CCN(c3ncccn3)CC2)ccc1-n1cnnn1	4	-8	-2	1	-2
CC(=O)c1c(C)[nH]c(C(=O)N2CCN(C(=O)c3ccco3)CC2)c1C	2	0	?	1	?
CN1CCc2c(sc3c2C(=O)NC(c2ccc(-c4cccc(Cl)c4)o2)N3)C1 (stereo not given)	5	8	?	9.9*	0
Cc1cccc(-c2noc(CN(C(=O)c3c(-c4ccccc4Cl)noc3C)C(C)C)n2)c1	6	2	-15	1.1	59*
CCOc1ccc(C2N(c3ccc(OC)cc3)C(=O)C3CCCN32)cc1OC (stereo not given)	8	-1	-3	1	-2
CCOc1ccc(C2N(c3ccc(F)cc3)C(=O)C3CCCN32)cc1OC (stereo not given)	14	51*	3	1.1	-23
CN(C(=O)c1ccccn1)c1nnc(-c2cccnc2)s1	32*	1	-12	1	4
CCN(CC)CCCNC(CC(=O)O)C(=O)O (stereo not given)	7	0	-11	1.1	14
N#Cc1c(N)n(CCNC(=O)c2cccs2)c2nc3ccccc3nc12	2	15	?	5.3*	?
Cc1cc(=O)n2nc(N3CCCC(C(=O)NCCCN4CCc5ccccc5C4)C3)sc2n1 (stereo not given)	38*	-2	0	1.1	1
CCCSc1nc(N)c(C#N)c(-c2ccc(C)cc2)c1C#N	15	1	10	1.1	-34
O=C(Nc1ccccc1)C1=C(O)CC(c2ccco2)CC1=Nc1ccccc1 (stereo not given)	4	47*	-7	1.4	9
CC(=O)c1cccc(NC2c3ccccc3C(=O)N2Cc2ccc3c(c2)OCO3)c1 (stereo not given)	30*	0	?	1.3	?
